The values below come from PMC11006913.

Experiment in all cases: PBM; 200 nM protein, PBS
What all share (conditions): dsDNA, one strand shown

Assay [1] concerns the target MSX2 (Homo sapiens, UniProt P35548 130-214, R199I).
Assay [2] has as its target T1, NKX2-6 (Homo sapiens, UniProt A6NCS4 118-204).
T1 sequence: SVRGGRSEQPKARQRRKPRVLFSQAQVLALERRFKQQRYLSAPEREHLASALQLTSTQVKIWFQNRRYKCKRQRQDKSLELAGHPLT

In assay [3] the target is MSX2 (Homo sapiens, UniProt P35548 130-214).
Assay [4] has as its target VAX1 (Homo sapiens, UniProt Q5SQQ9 86-172).
Assay [5] addresses T2, NKX2-6 (Homo sapiens, UniProt A6NCS4 118-204, F151L).
T2 sequence: T1 sequence with F34L

Assay [6] has as its target MSX2 (Homo sapiens, UniProt P35548 130-214, F161Y).
The target in assay [7] is VAX1 (Homo sapiens, UniProt Q5SQQ9 86-172, T142I).
Assay [8] deals with VAX1 (Homo sapiens, UniProt Q5SQQ9 86-172, K157R).
The target in the next assay is PITX2 (Homo sapiens, UniProt Q99697 72-157).
Assay [9] deals with ALX3 (Homo sapiens, UniProt O95076 139-225, N203Q).
Assay [10] concerns the target ALX3 (Homo sapiens, UniProt O95076 139-225).
Assay [11] concerns the target ALX3 (Homo sapiens, UniProt O95076 139-225, L168Q).
Assay [12] has as its target ALX3 (Homo sapiens, UniProt O95076 139-225, L168V).
For assay [13], the target named is ALX3 (Homo sapiens, UniProt O95076 139-225, N203S).
For assay [14], the target named is ALX1 (Homo sapiens, UniProt Q15699 118-204, L144V).
For assay [15], the target named is ALX1 (Homo sapiens, UniProt Q15699 118-204, L144R).
The target of assay [16] is ALX1 (Homo sapiens, UniProt Q15699 118-204).
Assay [17] deals with PROP1 (Homo sapiens, UniProt O75360 56-141).
Assay [18] deals with PROP1 (Homo sapiens, UniProt O75360 56-141, R99H).
In assay [19] the target is PROP1 (Homo sapiens, UniProt O75360 56-141, F88S).
Another assay addresses HOXA2 (Homo sapiens, UniProt O43364 129-215, R185K).

Where a chain is given by its changes, count along the chain named.

VAX1 (Homo sapiens, UniProt Q5SQQ9 86-172, K157R), sequence (Q5SQQ9 86-172 K157R): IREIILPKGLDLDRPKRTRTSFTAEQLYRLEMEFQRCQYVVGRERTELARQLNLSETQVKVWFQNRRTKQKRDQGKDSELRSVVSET
MSX2 (Homo sapiens, UniProt P35548 130-214), sequence (P35548 130-214): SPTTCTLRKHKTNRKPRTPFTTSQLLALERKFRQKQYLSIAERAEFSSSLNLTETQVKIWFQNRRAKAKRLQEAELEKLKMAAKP
VAX1 (Homo sapiens, UniProt Q5SQQ9 86-172), sequence (Q5SQQ9 86-172): as the sequence (Q5SQQ9 86-172 K157R) above, with R72K counted along it
MSX2 (Homo sapiens, UniProt P35548 130-214, R199I), sequence (P35548 130-214 R199I): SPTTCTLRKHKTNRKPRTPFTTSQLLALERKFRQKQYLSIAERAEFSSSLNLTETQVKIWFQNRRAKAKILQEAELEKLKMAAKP
MSX2 (Homo sapiens, UniProt P35548 130-214, F161Y), sequence (P35548 130-214 F161Y): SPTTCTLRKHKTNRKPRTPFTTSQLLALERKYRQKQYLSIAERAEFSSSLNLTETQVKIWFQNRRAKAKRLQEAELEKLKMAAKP
VAX1 (Homo sapiens, UniProt Q5SQQ9 86-172, T142I), sequence (Q5SQQ9 86-172 T142I): as the sequence (Q5SQQ9 86-172 K157R) above, with T57I, R72K counted along it
PROP1 (Homo sapiens, UniProt O75360 56-141, F88S), sequence (O75360 56-141 F88S): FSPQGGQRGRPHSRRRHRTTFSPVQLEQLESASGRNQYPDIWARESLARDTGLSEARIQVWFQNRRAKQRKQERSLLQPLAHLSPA
ALX3 (Homo sapiens, UniProt O95076 139-225, L168V), sequence (O95076 139-225 L168V): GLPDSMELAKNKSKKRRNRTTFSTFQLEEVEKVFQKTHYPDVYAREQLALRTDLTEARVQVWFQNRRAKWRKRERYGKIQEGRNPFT
ALX1 (Homo sapiens, UniProt Q15699 118-204), sequence (Q15699 118-204): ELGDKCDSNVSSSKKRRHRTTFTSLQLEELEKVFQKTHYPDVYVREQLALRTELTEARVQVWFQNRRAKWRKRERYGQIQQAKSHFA
ALX1 (Homo sapiens, UniProt Q15699 118-204, L144R), sequence (Q15699 118-204 L144R): as the sequence (Q15699 118-204) above, with L27R counted along it
HOXA2, sequence (O43364 129-215 R185K): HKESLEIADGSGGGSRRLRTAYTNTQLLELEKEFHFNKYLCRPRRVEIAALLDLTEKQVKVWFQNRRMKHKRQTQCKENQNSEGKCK
PROP1 (Homo sapiens, UniProt O75360 56-141, R99H), sequence (O75360 56-141 R99H): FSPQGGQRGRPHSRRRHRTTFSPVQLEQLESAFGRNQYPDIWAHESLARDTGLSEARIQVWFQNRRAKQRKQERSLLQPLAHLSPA
PROP1 (Homo sapiens, UniProt O75360 56-141), sequence (O75360 56-141): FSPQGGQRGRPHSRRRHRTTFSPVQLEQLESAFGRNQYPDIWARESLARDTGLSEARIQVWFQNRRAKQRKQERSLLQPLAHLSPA
ALX3 (Homo sapiens, UniProt O95076 139-225), sequence (O95076 139-225): as the sequence (O95076 139-225 L168V) above, with V30L counted along it
ALX3 (Homo sapiens, UniProt O95076 139-225, N203S), sequence (O95076 139-225 N203S): as the sequence (O95076 139-225 L168V) above, with V30L, N65S counted along it
ALX3 (Homo sapiens, UniProt O95076 139-225, L168Q), sequence (O95076 139-225 L168Q): as the sequence (O95076 139-225 L168V) above, with V30Q counted along it
ALX3 (Homo sapiens, UniProt O95076 139-225, N203Q), sequence (O95076 139-225 N203Q): as the sequence (O95076 139-225 L168V) above, with V30L, N65Q counted along it
ALX1 (Homo sapiens, UniProt Q15699 118-204, L144V), sequence (Q15699 118-204 L144V): as the sequence (Q15699 118-204) above, with L27V counted along it

Consider GGCCAGCA, for which the binding signal with MSX2 [1] was 9.48 upbm affinity estimate (log intensity, higher = more binding, comparable within an allelic series); with NKX2-6 [2] it was 9.51 upbm affinity estimate (log intensity, higher = more binding, comparable within an allelic series); with MSX2 [3] it was 9.54 upbm affinity estimate (log intensity, higher = more binding, comparable within an allelic series); with VAX1 [4] it was 7.05 upbm affinity estimate (log intensity, higher = more binding, comparable within an allelic series); in the assay with NKX2-6 [5] it was 9.32 upbm affinity estimate (log intensity, higher = more binding, comparable within an allelic series); with MSX2 [6], 9.57 upbm affinity estimate (log intensity, higher = more binding, comparable within an allelic series). Also, the binding signal was 7.11 upbm affinity estimate (log intensity, higher = more binding, comparable within an allelic series) with VAX1 [7] and 7.17 upbm affinity estimate (log intensity, higher = more binding, comparable within an allelic series) with VAX1 [8].

CCCCTACG: the binding signal with MSX2 [1] is 9.54 upbm affinity estimate (log intensity, higher = more binding, comparable within an allelic series); with MSX2 [3], 9.48 upbm affinity estimate (log intensity, higher = more binding, comparable within an allelic series); in the assay with MSX2 [6] it was 9.63 upbm affinity estimate (log intensity, higher = more binding, comparable within an allelic series).

On to ATGATTAC, for which the binding signal with MSX2 [1] is 10.9 upbm affinity estimate (log intensity, higher = more binding, comparable within an allelic series).

As for GAACACCC, the binding signal with MSX2 [1] was 9.57 upbm affinity estimate (log intensity, higher = more binding, comparable within an allelic series); with MSX2 [3], 9.63 upbm affinity estimate (log intensity, higher = more binding, comparable within an allelic series); in the assay with MSX2 [6], 9.59 upbm affinity estimate (log intensity, higher = more binding, comparable within an allelic series).

As for GACCTCCC, the binding signal in the assay with MSX2 [1] is 9.42 upbm affinity estimate (log intensity, higher = more binding, comparable within an allelic series); with PITX2 it was 8.09 upbm affinity estimate (log intensity, higher = more binding, comparable within an allelic series); in the assay with MSX2 [3] it was 9.46 upbm affinity estimate (log intensity, higher = more binding, comparable within an allelic series); with MSX2 [6] it was 9.44 upbm affinity estimate (log intensity, higher = more binding, comparable within an allelic series).

On to GCTCCAGC, for which the binding signal in the assay with MSX2 [1] is 9.46 upbm affinity estimate (log intensity, higher = more binding, comparable within an allelic series); in the assay with ALX3 [9], 7.72 upbm affinity estimate (log intensity, higher = more binding, comparable within an allelic series); with MSX2 [3], 9.45 upbm affinity estimate (log intensity, higher = more binding, comparable within an allelic series); with ALX3 [10], 7.57 upbm affinity estimate (log intensity, higher = more binding, comparable within an allelic series); in the assay with ALX3 [11], 7.7 upbm affinity estimate (log intensity, higher = more binding, comparable within an allelic series); with ALX3 [12], 7.6 upbm affinity estimate (log intensity, higher = more binding, comparable within an allelic series). Moreover, the binding signal with MSX2 [6] was 9.5 upbm affinity estimate (log intensity, higher = more binding, comparable within an allelic series); in the assay with ALX3 [13], 7.72 upbm affinity estimate (log intensity, higher = more binding, comparable within an allelic series).

As for CACGGTCG, the binding signal with MSX2 [1] is 9.6 upbm affinity estimate (log intensity, higher = more binding, comparable within an allelic series); in the assay with MSX2 [3], 9.56 upbm affinity estimate (log intensity, higher = more binding, comparable within an allelic series); in the assay with MSX2 [6], 9.58 upbm affinity estimate (log intensity, higher = more binding, comparable within an allelic series).

GAGGTGGC: the binding signal with MSX2 [1] was 9.4 upbm affinity estimate (log intensity, higher = more binding, comparable within an allelic series); with ALX1 [14] it was 6.34 upbm affinity estimate (log intensity, higher = more binding, comparable within an allelic series); with ALX1 [15], 6.43 upbm affinity estimate (log intensity, higher = more binding, comparable within an allelic series); in the assay with MSX2 [3], 9.42 upbm affinity estimate (log intensity, higher = more binding, comparable within an allelic series); with MSX2 [6] it was 9.41 upbm affinity estimate (log intensity, higher = more binding, comparable within an allelic series); with ALX1 [16] it was 6.4 upbm affinity estimate (log intensity, higher = more binding, comparable within an allelic series).

As to CCTGTGCC, the binding signal with MSX2 [1] was 9.49 upbm affinity estimate (log intensity, higher = more binding, comparable within an allelic series); with MSX2 [3], 9.41 upbm affinity estimate (log intensity, higher = more binding, comparable within an allelic series); with PROP1 [17], 6.6 upbm affinity estimate (log intensity, higher = more binding, comparable within an allelic series); with PROP1 [18], 6.69 upbm affinity estimate (log intensity, higher = more binding, comparable within an allelic series); in the assay with PROP1 [19], 6.62 upbm affinity estimate (log intensity, higher = more binding, comparable within an allelic series); with MSX2 [6], 9.42 upbm affinity estimate (log intensity, higher = more binding, comparable within an allelic series).

Consider CACCAGCC, for which the binding signal in the assay with MSX2 [1] is 9.46 upbm affinity estimate (log intensity, higher = more binding, comparable within an allelic series); with MSX2 [3], 9.42 upbm affinity estimate (log intensity, higher = more binding, comparable within an allelic series); with MSX2 [6], 9.47 upbm affinity estimate (log intensity, higher = more binding, comparable within an allelic series).

Regarding AGGGGCCG, the binding signal with MSX2 [1] was 9.46 upbm affinity estimate (log intensity, higher = more binding, comparable within an allelic series); with MSX2 [3], 9.56 upbm affinity estimate (log intensity, higher = more binding, comparable within an allelic series); with MSX2 [6] it was 9.42 upbm affinity estimate (log intensity, higher = more binding, comparable within an allelic series).

Consider TCCGCGGA, for which the binding signal with MSX2 [1] was 9.48 upbm affinity estimate (log intensity, higher = more binding, comparable within an allelic series); with MSX2 [3] it was 9.54 upbm affinity estimate (log intensity, higher = more binding, comparable within an allelic series); with VAX1 [4], 7.16 upbm affinity estimate (log intensity, higher = more binding, comparable within an allelic series); in the assay with MSX2 [6], 9.53 upbm affinity estimate (log intensity, higher = more binding, comparable within an allelic series); with VAX1 [7], 7.5 upbm affinity estimate (log intensity, higher = more binding, comparable within an allelic series); in the assay with VAX1 [8] it was 7.45 upbm affinity estimate (log intensity, higher = more binding, comparable within an allelic series).

Regarding GAGCCGAC, the binding signal in the assay with MSX2 [1] was 9.44 upbm affinity estimate (log intensity, higher = more binding, comparable within an allelic series); with MSX2 [3], 9.46 upbm affinity estimate (log intensity, higher = more binding, comparable within an allelic series); with VAX1 [4], 7.12 upbm affinity estimate (log intensity, higher = more binding, comparable within an allelic series); with MSX2 [6], 9.31 upbm affinity estimate (log intensity, higher = more binding, comparable within an allelic series); with VAX1 [7], 7.21 upbm affinity estimate (log intensity, higher = more binding, comparable within an allelic series); with VAX1 [8], 7.3 upbm affinity estimate (log intensity, higher = more binding, comparable within an allelic series).

Regarding AGGCGTGA, the binding signal with MSX2 [1] was 9.57 upbm affinity estimate (log intensity, higher = more binding, comparable within an allelic series); with MSX2 [3], 9.37 upbm affinity estimate (log intensity, higher = more binding, comparable within an allelic series); with MSX2 [6], 9.36 upbm affinity estimate (log intensity, higher = more binding, comparable within an allelic series).

Regarding GCCAGGAC, the binding signal is 9.69 upbm affinity estimate (log intensity, higher = more binding, comparable within an allelic series) with MSX2 [1]; 9.71 upbm affinity estimate (log intensity, higher = more binding, comparable within an allelic series) in the assay with MSX2 [3]; 9.76 upbm affinity estimate (log intensity, higher = more binding, comparable within an allelic series) in the assay with MSX2 [6].

Take GGTAATCA: the binding signal is 11 upbm affinity estimate (log intensity, higher = more binding, comparable within an allelic series) in the assay with MSX2 [1] and 13.3 upbm affinity estimate (log intensity, higher = more binding, comparable within an allelic series) in the assay with HOXA2.

As to CCAATCAA, the binding signal in the assay with MSX2 [1] is 11 upbm affinity estimate (log intensity, higher = more binding, comparable within an allelic series).

Turning to AAATATTT, the binding signal with MSX2 [1] was 10.7 upbm affinity estimate (log intensity, higher = more binding, comparable within an allelic series); with MSX2 [3], 11.1 upbm affinity estimate (log intensity, higher = more binding, comparable within an allelic series); with MSX2 [6] it was 11 upbm affinity estimate (log intensity, higher = more binding, comparable within an allelic series).

Take CGGCGGCA: the binding signal with MSX2 [1] was 9.49 upbm affinity estimate (log intensity, higher = more binding, comparable within an allelic series); with MSX2 [3], 9.38 upbm affinity estimate (log intensity, higher = more binding, comparable within an allelic series); in the assay with MSX2 [6], 9.41 upbm affinity estimate (log intensity, higher = more binding, comparable within an allelic series).

AGGGGGAG: the binding signal with MSX2 [1] is 9.43 upbm affinity estimate (log intensity, higher = more binding, comparable within an allelic series); in the assay with MSX2 [3], 9.52 upbm affinity estimate (log intensity, higher = more binding, comparable within an allelic series); with MSX2 [6], 9.49 upbm affinity estimate (log intensity, higher = more binding, comparable within an allelic series).
